The list is not random: actives were taken first. Their share in the collection is about 2.3%.
TDP43 rescue: qHTS of TDP-43 Inhibitors; TDP-43 expressing yeast growth rescue, BacTiter-Glo, 24 h; Potency, µM (doses to about 46.1 µM), for the others: top-dose growth rescue (activation), most hits filed as activators; 1.8% of 410,000 active; AID 652104, 2013; also: % of control where 0% means no effect; nearly all actives have a fitted effect of over 50% in size
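In this qHTS, compounds that restore growth of yeast expressing TDP-43 appear as activators. Cells (OD600=0.02, galactose medium, raffinose-pregrown) are incubated with compound 24 hr at 30 deg C and growth is quantified by BacTiter-Glo.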
Abeta rescue: qHTS for compounds that reverse cellular toxicity of Amyloid beta (A-beta) peptide in yeast: Primary Screen. 0.063% of 410,000 active. Potency, µM (titrated, usually from 46.1 µM), hits mostly activators. yeast expressing A-beta42, growth rescue, OD600, 48 h; response scale: 0% DMSO, 100% iron-clioquinol control; also: nearly all actives have a fitted effect of over 55% in size
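Yeast A-beta toxicity model in growth medium with pinned compounds, 48 h at 30 C; growth read as absorbance at 600 nm. Normalized to FeCl3/clioquinol equimolar mix (positive) and DMSO (negative).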
aSyn rescue: qHTS of alpha-syn Inhibitors. AID 652106, 2013. 0.14% of 370,000 active. Yeast expressing alpha-synuclein, growth rescue, BacTiter-Glo, 24 h. Potency, µM (top dose mostly 46.1 µM), for the others: at the highest dose growth rescue (activation), hits mostly activators; also: % of control where 0% means no effect; nearly all actives have a fitted effect of over 65% in size
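Readout is rescue of growth in alpha-synuclein-expressing yeast, so inhibitors of toxicity appear as activators. Growth after 24 hr at 30 deg C in galactose medium is quantified by luminescence.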
Chronic BCR inh: qHTS Assay to Find Inhibitors of Chronic Active B-Cell Receptor Signaling. ABC-DLBCL IkBa-CBG/CBR reporter, luminescence ratio, 4 h. Potency, µM (titrated, usually from 46.1 µM), inactives show at the highest dose activity change, negative = inhibition, most hits filed as inhibitors. 0.05% of 340,000 active. AID 493014, 2011; active = well fitted inhibition curve with a large enough effect in the signal ratio, with a control signal flat, not every such curve was filed as active; inconclusive = small, poorly fitted or top-dose-only effect, or effect the other way, or a change in a side signal; the % refers to the signal ratio;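 also: plate controls were basal doxycycline-induced cells for no effect and cells given 10 µM MG132 for full effect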
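Compounds up to 46 uM were incubated four hours with TMD8 cells whose green CBG68 luciferase is fused to IkappaBalpha; red CBR luminescence normalised the signal, and concentration-effect curves were fitted to fusion, red and ratio data.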
FUS yeast rescue: qHTS for Suppressors of FUS Proteinopathy: Primary screen using FUS-linked yeast assay; S. cerevisiae FUS-expressing, growth rescue, OD600, 24 h; Potency, µM (top dose mostly 76.6 µM), usual class: activators; 0.24% of 390,000 active; AID 1347120, 2019;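 also: plate controls were DMSO vehicle for no effect and reference control for full effect; nearly all actives have a fitted effect of over 55% in size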
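Compound concentration series was pinned onto galactose-induced FUS-expressing yeast seeded at OD 0.005. Plates sat 24hr at 30C; absorbance at 600 nm gave growth. DMSO served as background control.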
uPA generation: qHTS for Inhibitors of Cell Surface uPA Generation; cell surface uPA generation assay, qHTS; Potency, µM (highest dose often 38.3 µM), without a hit: at the highest dose activity change, negative = inhibition, usual class: inhibitors; 0.31% of 330,000 active; active = well fitted inhibition curve with a large enough effect; inconclusive = small, poorly fitted or top-dose-only effect; inactive = no such curve, though single readings can be large or run the other way; tested in mouse RAW 264.7 cells; also: % is scaled to controls: 0 for no effect and ±100 for the full control effect; nearly all actives have a fitted effect of over 55% in size
The depositor's hits bear a star. Unless noted, calls follow the shape of the dose curve; as a rule, active = well fitted curve in the direction sought with a large enough effect; inconclusive = small, poorly fitted or top-dose-only effect, or another doubt; inactive = no such curve, though single readings can be large; an effect the other way counts as inactive or inconclusive. Potency is read from the fitted curve at half-maximal effect.

Screening O=C(CSc1nnc(-c2ccco2)o1)N1CCN(c2ccccc2)CC1 returned TDP43 rescue 5%, Abeta rescue inactive, aSyn rescue 1%, Chronic BCR inh 1%, FUS yeast rescue inactive and uPA generation -4%.
`COc1ccc(OCc2ccc(C(=O)O)cc2)cc1` gave TDP43 rescue 14µM*, Abeta rescue inactive, aSyn rescue 6%, Chronic BCR inh inconclusive, FUS yeast rescue inactive and uPA generation 4%.
O=C(Nc1nnc(C2CC2)s1)c1cc(S(=O)(=O)N2CCN(c3ccccc3)CC2)ccc1Cl was read as TDP43 rescue -3%, Abeta rescue inactive, aSyn rescue 1%, Chronic BCR inh -1% and FUS yeast rescue inconclusive.
For CCCNC(=O)N(C)C[C@@H]1Oc2cc(C#C[C@H](C)O)ccc2S(=O)(=O)N([C@H](C)CO)C[C@H]1C the results were TDP43 rescue 6%, Abeta rescue inactive, aSyn rescue 5µM* and FUS yeast rescue inactive.
`Cn1nnnc1Sc1ncnc2scc(-c3ccc(C(F)(F)F)cc3)c12` gave Abeta rescue inactive, Chronic BCR inh inconclusive, FUS yeast rescue inactive and uPA generation inconclusive.
`C=CCN(CC=C)C(=S)NC(=O)c1ccc(C)c(Br)c1` gave TDP43 rescue inconclusive, Abeta rescue inactive, aSyn rescue 14µM*, Chronic BCR inh inconclusive and uPA generation -4%.
COc1ccc(-c2nc(Cn3c(SCc4cccc(F)c4)nc4cccnc43)c(C)o2)cc1 was read as TDP43 rescue 20µM*, Abeta rescue inactive and FUS yeast rescue inconclusive.
For Cc1ccc(CNC(=O)c2cc(-c3ccccc3C)nn2CC2CC(c3cccnc3)=NO2)cc1 (stereo unspecified) the results were TDP43 rescue inconclusive, Abeta rescue inactive, aSyn rescue 0%, Chronic BCR inh 0%, FUS yeast rescue inactive and uPA generation 12%.
For CCNc1ccc(C(=O)OCC)cc1NC(=O)c1cccc(S(=O)(=O)N(C)c2ccccc2)c1 the results were TDP43 rescue 0%, Abeta rescue inactive, aSyn rescue 2%, Chronic BCR inh 2%, FUS yeast rescue inconclusive and uPA generation -2%.
Screening Cc1cc(Cl)ccc1NNC(=O)CCc1ccccc1 returned TDP43 rescue 13µM*, Abeta rescue inactive, aSyn rescue 10%, Chronic BCR inh 5%, FUS yeast rescue inactive and uPA generation -1%.
For N#CC(c1ccccc1)C(CC(=NO)c1ccccc1)c1ccccc1 (stereo unspecified) the results were TDP43 rescue 18µM*, Abeta rescue inactive, aSyn rescue inconclusive and FUS yeast rescue inactive.
COc1ccc(C(=O)NCC(=O)OCC(=O)c2ccccc2Br)cc1OC was read as TDP43 rescue 8%, Abeta rescue inactive, aSyn rescue -5% and FUS yeast rescue inactive.
For COc1ccc(Nc2nnc(SCC3CCCCO3)s2)cc1 (stereo unspecified) the results were TDP43 rescue 11µM*, Abeta rescue inactive, aSyn rescue -18%, Chronic BCR inh inconclusive, FUS yeast rescue inactive and uPA generation inconclusive.
`CC(=O)Nc1ccc(-c2ccnc3c2CC(C(=O)Nc2ccc(C(C)C)cc2)O3)cc1` (stereo unspecified) gave TDP43 rescue 20%, Abeta rescue inactive, aSyn rescue 11% and FUS yeast rescue inconclusive.
`Cc1cc(C(=O)COC(=O)c2ccc[nH]c2=O)c(C)n1-c1ccccc1F` gave TDP43 rescue 21%, Abeta rescue inactive, aSyn rescue -23%, Chronic BCR inh 15%, FUS yeast rescue inactive and uPA generation 2.8µM*.
COc1ccccc1NC(=O)Cn1cnc2c1c(=O)n(C)c(=O)n2C was read as TDP43 rescue 2%, Abeta rescue inactive, aSyn rescue 0%, Chronic BCR inh -6%, FUS yeast rescue inactive and uPA generation -4%.
Screening O=C(Oc1ccccc1/C=C\C(=O)c1cc2ccccc2o1)c1ccccc1 returned TDP43 rescue 22µM*, Abeta rescue inactive, aSyn rescue 28%, Chronic BCR inh -7% and uPA generation -12%.
For Fc1ccc(-c2nc3ccc(Br)cn3c2Cc2cccc(Cl)c2)cc1 the results were TDP43 rescue 35µM*, Abeta rescue inactive, aSyn rescue 4% and FUS yeast rescue inactive.
Screening COc1ccc2c(-c3ccccc3)cc(=S)[nH]c2c1 returned TDP43 rescue inconclusive, Abeta rescue inactive, aSyn rescue -20%, Chronic BCR inh -3%, FUS yeast rescue inactive and uPA generation 3%.
Screening CC(C)(C)c1ccc(C(CC(=O)O)NC(=O)CCCc2ccccc2)cc1 (stereo unspecified) returned TDP43 rescue 7%, Abeta rescue inactive, aSyn rescue 6%, Chronic BCR inh -10%, FUS yeast rescue inactive and uPA generation 2%.
Screening COc1ccc2c(c1)-c1nc(NC(=O)c3cccs3)sc1CC2 returned TDP43 rescue 18µM*, Abeta rescue inactive, aSyn rescue -2%, Chronic BCR inh 3%, FUS yeast rescue inconclusive and uPA generation -5%.
CCCCN1C(=O)c2ccc(C(=O)NCCN3C(=O)S/C(=C\c4cccnc4)C3=O)cc2C1=O was read as TDP43 rescue 12%, Abeta rescue inactive, aSyn rescue 1%, Chronic BCR inh 0% and uPA generation -1%.
COc1ccccc1NC(=O)Nc1nc(CC(=O)N2CCN(c3ccccc3)CC2)cs1 was read as TDP43 rescue 0%, Abeta rescue inactive, aSyn rescue 4.5µM*, Chronic BCR inh inconclusive, FUS yeast rescue inconclusive and uPA generation 4%.
`O=C(CCCn1nnc2ccccc2c1=O)N[C@H](C(=O)O)c1ccccc1` gave TDP43 rescue -5%, Abeta rescue inactive, aSyn rescue 2%, Chronic BCR inh -1%, FUS yeast rescue inactive and uPA generation 15%.
Screening O=C(NCCc1csc(-c2ccc(F)cc2)n1)c1ccc(Br)o1 returned TDP43 rescue inconclusive, Abeta rescue inactive and FUS yeast rescue inactive.
For CCOc1ccc(S(=O)(=O)NCCc2sc(-c3ccc(C)cc3)nc2C)cc1 the results were TDP43 rescue inconclusive, Abeta rescue inactive and FUS yeast rescue inactive.
`COc1ccc(COc2cc(-c3cccc(OC)c3)nc3ccc(NC(C)=O)cc23)cc1` gave TDP43 rescue 3%, Abeta rescue inactive, aSyn rescue 10%, Chronic BCR inh -6%, FUS yeast rescue inactive and uPA generation 3%.

High-throughput results deposited in PubChem BioAssay by National Center for Advancing Translational Sciences (NCATS).
